Measurements from PubChem BioAssay (NCI).
“And” between values parts separate entries of the source, which are not always exact repeats. Identical values can stand only once. The panel holds about 83,000 compounds, 20% with a hit somewhere; the sample as a whole holds those more often.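 Treatment: one concentration, 48 hours, 96-well format. Scoring: percent growth, with anything below 10 considered active.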 A number with no mark means an inactive call. The source made the active and inactive calls.

What was measured:
Test in all cases: NCI-60 one-dose screen, 48 h (100 = growth as untreated, 0 = no growth, -100 = all killed)
T-47D breast = settings: 10 µM
BT-549 breast = settings: 10 µM
MDA-MB-435 melanoma = settings: 10 µM
SW-620 colon = settings: 10 µM
MCF7 breast = test system: MCF7 breast
HCT-116 colon = settings: 10 µM
HCC-2998 colon = settings: 10 µM
KM12 colon = settings: 10 µM

| Compound | growth (T-47D breast) | growth (BT-549 breast) | growth (MDA-MB-435 melanoma) | growth (SW-620 colon) | growth (MCF7 breast; 10 µM unless noted) | growth (HCT-116 colon) | growth (HCC-2998 colon) | growth (MCF7 breast; 10 µM) | growth (MCF7 breast; 100 µM) | growth (KM12 colon) |
| --- | --- | --- | --- | --- | --- | --- | --- | --- | --- | --- |
| O=C(O)CSCSCC(=O)O | 95.4% | 101% | 99.6% | 105% | 99.6% | 106% | 109% |  |  |  |
| S=C1NCc2cncnc2N1 | 105% | 100% | 101% | 109% | 93.4% | 99.1% | 106% |  |  |  |
| COc1ccc(Oc2c(I)cc(CC(NC(C)=O)C(=O)O)cc2I)cc1 (stereo not given) | 74% | 65.1% | 85.1% | 104% | 89.2% | 79.6% | 88% |  |  |  |
| COCCCNC(=O)c1nnn2c1nc(N)c1cc(Cl)ccc12 | 79% | 79.2% | 10.9% | 81% | 73.4% | 77.6% | 89.4% |  |  |  |
| C=C[Si](OC(C)=O)(OC(C)=O)OC(C)=O | 93.6% | 95.9% | 99.6% | 101% | 92.9% | 100% | 103% |  |  |  |
| COc1cccc(Sc2ccc([N+](=O)[O-])c3no[n+]([O-])c23)c1 | 40.2% | 46.8% | 64.4% | -0.655% (active) | 39% | -91.4% (active) | 55.4% |  |  |  |
| O=C(O)CCC(=O)OC(C1CO1)C(OC(=O)CCC(=O)O)C1CO1 (stereo not given) | 94% | 108% | 103% | 106% | 90.6% | 99.2% | 108% |  |  |  |
| C=C1CC/C=C(\C)C(=O)C[C@@H]2[C@@H]1CC2(C)C | 94.6% | 105% | 115% | 119% |  | 99.9% | 98.1% | 101% | -72% (active) | 109% |
| COC(=O)c1ccccc1Br | 109% | 109% | 98.5% | 109% | 106% | 92% | 106% |  |  |  |
| COC(=O)CCCCC1=CCC2C(=O)C=C(O)C2C1 (stereo not given) | 98.9% | 98.7% | 110% | 106% | 94.9% | 102% | 132% |  |  |  |
| Cc1cccc([N+](=O)[O-])c1Cl | 103% | 100% | 91.4% | 100% | 105% | 108% | 86.1% |  |  |  |
| O=C1Cc2ccccc2C(=O)O1 | 108% | 101% | 107% | 105% | 102% | 98.2% | 112% |  |  |  |
| CCOC(=O)C/C(C)=N\O | 98.3% | 97.1% | 107% | 101% | 101% | 103% | 101% |  |  |  |
| O=C(CC(=O)c1ccccc1O)c1ccccc1 | 79.7% | 77.5% | 102% | 86.4% | 76.4% | 76.6% | 107% |  |  |  |
| Oc1ccc2c(c1)OCC1(O)Cc3cc(O)c(O)cc3C21 (stereo not given) | 168% | 88.9% | 92.3% | 95% | 103% | 84.1% | 64.8% |  |  |  |
| Cc1ccc(C(=O)N/N=C/c2ccc3c(c2)OCO3)cc1 | 94.7% | 107% | 92.7% | 106% | 103% | 92.4% | 96% |  |  |  |
| CNC(=O)c1ccccc1CC1(O)c2ccccc2Oc2ccccc21 | 49.4% | 65% | -51.3% (active) | 29.2% | 25.6% | 32.4% | 80.9% |  |  |  |
| OCCN1CCOCC1 | 106% | 115% | 116% | 113% | 94.8% | 97.2% |  |  |  |  |
| CN1C(=O)CN2CCc3ccccc3C2c2cc(Cl)ccc21 (stereo not given) | 104% | 99.7% | 105% | -33.6% (active) | 84.5% | 82.5% | 98.1% |  |  |  |
| CCOC(=O)c1coc(C(=O)OCC)c1C(=O)OCC | 117% | 119% | 108% | 113% | 113% | 115% | 108% |  |  |  |

| Compound | growth (T-47D breast) | growth (BT-549 breast) | growth (MDA-MB-435 melanoma) | growth (SW-620 colon) | growth (MCF7 breast; 10 µM unless noted) | growth (HCT-116 colon) | growth (HCC-2998 colon) | growth (MCF7 breast; 10 µM) | growth (MCF7 breast; 100 µM) | growth (KM12 colon) |
| --- | --- | --- | --- | --- | --- | --- | --- | --- | --- | --- |
| Cc1ccccc1N=C(c1ccccc1)C1C(=O)c2ccccc2C1=O | 40.4% | 42.6% | 27% | 84.3% | 55.2% | 46.4% | 104% |  |  |  |
| Cc1nc2ccccc2c2nnc(SCC(=O)N(Cc3ccccc3)c3ccccc3)n12 | 76.4% | 87.2% | 96% | 93.5% | 102% | 43.1% | 110% |  |  |  |
| O=c1cc(-c2ccccc2)nc2cc(-c3ccco3)[nH]n12 | 65.4% | 98.3% | 41.8% | 81.7% | 28% | 90.3% | 91.7% |  |  |  |
| COCCOCCCl | 98.1% | 107% | 106% | 101% | 100% | 99.7% | 101% |  |  |  |
| O=S(=O)(O)c1ccc(O)c2ccccc12 | 99.4% | 91.6% | 113% | 97.3% | 94.3% | 98.4% | 114% |  |  |  |
| FC(F)(F)c1ccc2c(c1)N(CCCN1CCN(C3CC3)CC1)c1ccccc1S2 | 87.8% | 61% | 57.7% | 38.9% | 77.3% | 42.7% |  |  |  |  |
| O=C(NCCNC(=O)c1ccc(Cl)cc1Cl)c1ccc(Cl)cc1Cl | 99.3% | 111% | 106% | 113% | 102% | 104% | 100% |  |  |  |
| CC(=O)c1sc2c(c1OC(=O)c1ccc(Cl)cc1Cl)c(=O)n(-c1ccccc1)c(=S)n2-c1ccccc1 | 61.1% | -24.4% (active) | 4.71% (active) | 14% |  | -0.425% (active) | 24.6% | 51.2% | 6.27% (active) and -47.6% (active) | -0.943% (active) |
| COc1ccccc1N1CCN(C(=S)Nc2ccccc2)CC1 | 90.9% | 91.7% | 102% | 103% | 99.5% | 103% | 134% |  |  |  |
| CCOC(=O)C(CCC(C)C)C(=O)OCC | 100% | 104% | 102% | 102% | 97.5% | 108% | 101% |  |  |  |
| CCCCCCCCOC(=O)c1ccccn1 | 96.4% | 94.5% | 116% | 98.3% | 96.2% | 94.2% |  |  |  |  |
| CC(=O)OCC1=CC2OC(=O)C3=COC(OC4OC(CO)C(O)C(O)C4O)C1C32 (stereo not given) | 105% | 110% | 109% | 111% |  | 123% | 300% | 96.7% | 78% and 90.4% | 107% |
| O=C(O)/C=C/c1ccc2c(c1)CCC2 | 104% | 100% | 99.8% | 106% | 109% | 105% | 108% |  |  |  |
| O=C(NCc1ccco1)Nc1c(Cl)cc(Cl)cc1Cl | 88.6% | 96.1% | 96.5% | 102% | 92.8% | 95.5% | 102% |  |  |  |
| C/C(=N\O)C1(O)CCCCC1 | 72.7% | 102% | 108% | 101% | 50.7% | 101% | 109% |  |  |  |
| CCCCCCCCCCC(C)Br (stereo not given) | 99.2% | 105% | 99.6% | 106% | 98.4% | 100% | 91% |  |  |  |
| c1cc[n+](C2c3ccccc3C([n+]3ccccc3)c3ccccc32)cc1 (stereo not given) | 75.5% | 100% | 79.3% | 69.8% | 68.8% | 68.2% | 68.2% |  |  |  |
| CC(C)=CC(=O)OC(=O)C=C(C)C | 105% | 105% | 107% | 110% | 94.7% | 109% | 117% |  |  |  |
| Cc1cc(N)c(S(=O)(=O)O)c(N)c1 | 89.7% | 57.8% | 101% | 90.8% | 105% | 91.9% | 86.3% |  |  | 107% |
| Cc1ccccc1C1N=C2Oc3ccccc3C=C2C(=O)N1 (stereo not given) | 48.1% | 27.2% | -57.7% (active) | 40% | 20.8% | 42.1% | 26.1% |  |  | 64.8% |
